# Source: PubChem BioAssay (Tox21)
# “And” between values parts separate entries of the source, which are not always exact repeats. Equal values may be shown once. A number with no mark means an inactive call. Results filed as inconclusive are left out. Entries that show only a call come without a potency. The source made the active and inactive calls. Calls come from the whole dose curve; as a rule, active = well fitted curve in the direction sought with a large enough effect in the repeat runs; inconclusive = weak or mixed curves; inactive = no such curve, though single readings can be large; an effect the other way counts as inactive or inconclusive.
# Experiments:
# [1] = A CellTox Green Cytotoxicity Assay to monitor cytotoxicity in HEK293 cells - 40 hour (AID 1224871); note: nearly all actives have a fitted effect of over 45% in size; note: potency is the fitted concentration of half-maximal effect
# How it was run: (§1)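 Fluorescence from a DNA-binding dye excluded by viable cells was measured repeatedly in the same HEK293 wells (600 cells/well) during continuous compound exposure at 37 C. Each assay gives one read point: 0, 8, 16, 24, 32 or 40 h.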
# [2] = qHTS RealTime-Glo MT Cell Viability Assay in HEK293 cells - 40 hour (AID 1224874); conditions: RealTime-Glo luminescence; max response: stronger effect = lower value; note: nearly all actives have a fitted effect of over 50% in size; note: potency is the fitted concentration of half-maximal effect
# How it was run: (§2)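 Luminescence, which tracks viable cell number through reduction of the prosubstrate to a NanoLuc substrate, was read over continuous 37 C culture. Cells (600/well) were premixed with reagent and rested 5 h before 23 nL of compound in DMSO was pinned.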
# [3] = A CellTox Green Cytotoxicity Assay to monitor cytotoxicity in HEK293 cells - 24 hour (AID 1224875); note: nearly all actives have a fitted effect of over 45% in size; note: potency is the fitted concentration of half-maximal effect
# How it was run: as §1
# [4] = A CellTox Green Cytotoxicity Assay to monitor cytotoxicity in HepG2 cells - 16 hour (AID 1224876); note: nearly all actives have a fitted effect of over 45% in size; note: potency is the fitted concentration of half-maximal effect
# How it was run: (§3)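 Real-time cytotoxicity: fluorescence of a cell-impermeant cyanine dye binding DNA of dead HepG2 cells, measured repeatedly (0–40 h) during compound exposure at 37 C. Cells seeded 600/well with reagent, dosed after 5 h.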
# [5] = qHTS RealTime-Glo MT Cell Viability Assay in HepG2 cells - 32 hour (AID 1224877); note: nearly all actives have a fitted effect of over 55% in size
# How it was run: (§4)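 HepG2 cells (600/well) were dispensed with RealTime-Glo reagents, incubated 5 h at 37 °C, then treated with compounds in DMSO for up to 40 h. Nonlytic NanoLuc luminescence reflecting viable cells was read at each stated time point.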
# [6] = A CellTox Green Cytotoxicity Assay to monitor cytotoxicity in HepG2 cells - 24 hour (AID 1224878); note: nearly all actives have a fitted effect of over 45% in size; note: potency is the fitted concentration of half-maximal effect
# How it was run: as §3
# [7] = A CellTox Green Cytotoxicity Assay to monitor cytotoxicity in HepG2 cells - 40 hour (AID 1224879); note: nearly all actives have a fitted effect of over 40% in size; note: potency is the fitted concentration of half-maximal effect
# How it was run: as §3
# [8] = qHTS RealTime-Glo MT Cell Viability Assay in HEK293 cells - 0 hour (AID 1224880)
# How it was run: as §2
# [9] = A CellTox Green Cytotoxicity Assay to monitor cytotoxicity in HEK293 cells - 32 hour (AID 1224881); note: nearly all actives have a fitted effect of over 40% in size; note: potency is the fitted concentration of half-maximal effect
# How it was run: as §1
# [10] = A CellTox Green Cytotoxicity Assay to monitor cytotoxicity in HepG2 cells - 0 hour (AID 1224882); note: nearly all actives have a fitted effect of over 35% in size
# How it was run: as §3
# [11] = A CellTox Green Cytotoxicity Assay to monitor cytotoxicity in HepG2 cells - 32 hour (AID 1224883); note: nearly all actives have a fitted effect of over 50% in size; note: potency is the fitted concentration of half-maximal effect
# How it was run: as §3
# [12] = A CellTox Green Cytotoxicity Assay to monitor cytotoxicity in HEK293 cells - 8 hour (AID 1224884); note: nearly all actives have a fitted effect of over 35% in size; note: potency is the fitted concentration of half-maximal effect
# How it was run: as §1
# [13] = qHTS RealTime-Glo MT Cell Viability Assay in HepG2 cells - 16 hour (AID 1224885); note: nearly all actives have a fitted effect of over 50% in size; note: potency is the fitted concentration of half-maximal effect
# How it was run: as §4
# [14] = qHTS RealTime-Glo MT Cell Viability Assay in HEK293 cells - 24 hour (AID 1224886); note: nearly all actives have a fitted effect of over 50% in size; note: potency is the fitted concentration of half-maximal effect
# How it was run: (§5)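 HEK293 cells seeded with NanoLuc/prosubstrate reagent, rested 5 h at 37 C, then dosed and kept at 37 C up to 40 h. Nonlytic real-time luminescence from viable cells read at 0, 8, 16, 24, 32 and 40 h.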
# [15] = qHTS RealTime-Glo MT Cell Viability Assay in HEK293 cells - 8 hour (AID 1224887); note: nearly all actives have a fitted effect of over 50% in size; note: potency is the fitted concentration of half-maximal effect
# How it was run: as §2
# [16] = A CellTox Green Cytotoxicity Assay to monitor cytotoxicity in HEK293 cells - 16 hour (AID 1224888); note: nearly all actives have a fitted effect of over 35% in size; note: potency is the fitted concentration of half-maximal effect
# How it was run: as §1
# [17] = qHTS RealTime-Glo MT Cell Viability Assay in HepG2 cells - 0 hour (AID 1224889); note: nearly all actives have a fitted effect of over 50% in size
# How it was run: as §4
# [18] = A CellTox Green Cytotoxicity Assay to monitor cytotoxicity in HepG2 cells - 8 hour (AID 1224890); note: nearly all actives have a fitted effect of over 45% in size; note: potency is the fitted concentration of half-maximal effect
# How it was run: as §3
# [19] = qHTS RealTime-Glo MT Cell Viability Assay in HEK293 cells - 16 hour (AID 1224872); note: nearly all actives have a fitted effect of over 50% in size; note: potency is the fitted concentration of half-maximal effect
# How it was run: as §5
# [20] = qHTS RealTime-Glo MT Cell Viability Assay in HepG2 cells - 8 hour (AID 1224873); note: nearly all actives have a fitted effect of over 55% in size
# How it was run: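 Real-time viability: cells seeded at 600 per well together with NanoLuc and cell-permeant prosubstrate, compounds added after 5 h incubation. Luminescence tracked at 0, 8, 16, 24, 32 and 40 h of exposure.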
structure (smiles),measurement,setting,value
Nc1ncnc2c1ncn2[C@H]1CC[C@@H](CO)O1,Potency,[1],inactive
same,max response,[2],18.9%
same,Potency,[3],inactive
same,Potency,[4],inactive
same,Potency,[5],inactive
same,Potency,[6],inactive
same,Potency,[7],inactive
same,Potency,[8],inactive
same,Potency,[9],inactive
same,Potency,[10],inactive
same,Potency,[11],inactive
same,Potency,[12],inactive
same,Potency,[13],inactive
same,Potency,[14],inactive
same,Potency,[15],inactive
same,Potency,[16],inactive
same,Potency,[17],inactive
same,Potency,[18],inactive
CCOC(=O)c1ccc(I)cc1,Potency,[1],35 µM (active)
same,max response,[2],-24.8%
same,Potency,[4],inactive
same,Potency,[5],inactive
same,Potency,[6],inactive
same,Potency,[7],inactive
same,Potency,[8],inactive
same,Potency,[9],35 µM (active)
same,Potency,[10],inactive
same,Potency,[11],inactive
same,Potency,[12],inactive
same,Potency,[13],inactive
same,Potency,[17],inactive
same,Potency,[18],inactive
C[C@@H]1CC(=O)NN=C1c1ccc(NN=C(C#N)C#N)cc1,Potency,[1],inactive
same,Potency,[3],inactive
same,Potency,[4],inactive
same,Potency,[6],inactive
same,Potency,[7],15.1 µM (active) and 13.4 µM (active)
same,Potency,[10],inactive
same,Potency,[11],16.9 µM (active) and 10.7 µM (active)
same,Potency,[12],inactive
same,Potency,[14],inactive
same,Potency,[15],inactive
same,Potency,[16],inactive
same,Potency,[18],inactive
CC1(C)O[C@@H]2C[C@H]3[C@@H]4C[C@H](F)C5=CC(=O)C=C[C@]5(C)[C@H]4[C@@H](O)C[C@]3(C)[C@]2(C(=O)CO)O1,Potency,[19],inactive
same,Potency,[20],inactive
same,max response,[2],-1.56%
same,Potency,[3],inactive
same,Potency,[4],inactive
same,Potency,[5],inactive
same,Potency,[6],inactive
same,Potency,[7],inactive
same,Potency,[9],inactive
same,Potency,[10],inactive
same,Potency,[11],inactive
same,Potency,[12],inactive
same,Potency,[13],inactive
same,Potency,[14],inactive
same,Potency,[15],inactive
same,Potency,[16],inactive
same,Potency,[18],inactive
CCOC(=O)c1ccccc1C(=C1C=C(Br)C(=O)C(Br)=C1)c1cc(Br)c(O)c(Br)c1,Potency,[1],inactive
same,Potency,[4],inactive
same,Potency,[5],inactive
same,Potency,[6],inactive
same,Potency,[10],inactive
same,Potency,[11],inactive
same,Potency,[12],inactive
same,Potency,[13],inactive
same,Potency,[15],inactive
same,Potency,[16],inactive
same,Potency,[18],inactive
CN(C(=O)CN(CCO)CC(=O)N(C)C(C)(C)Cc1ccccc1)C(C)(C)Cc1ccccc1,Potency,[1],23.9 µM (active)
same,Potency,[2],19 µM (active)
same,Potency,[4],23.9 µM (active)
same,Potency,[6],23.9 µM (active)
same,Potency,[7],23.9 µM (active)
same,Potency,[8],inactive
same,Potency,[11],23.9 µM (active)
same,Potency,[14],19 µM (active)
CCOc1ccccc1O[C@H](c1ccccc1)[C@H]1CNCCO1,Potency,[19],inactive
same,Potency,[20],inactive
same,max response,[2],1.67%
same,Potency,[3],inactive
same,Potency,[4],inactive
same,Potency,[5],inactive
same,Potency,[6],inactive
same,Potency,[8],inactive
same,Potency,[9],inactive
same,Potency,[10],inactive
same,Potency,[12],inactive
same,Potency,[13],inactive
same,Potency,[14],inactive
same,Potency,[15],inactive
same,Potency,[16],inactive
same,Potency,[18],inactive
O=C(O)CCC(=O)C(=O)O,Potency,[19],inactive
same,Potency,[20],inactive
same,max response,[2],0.138%
same,Potency,[3],inactive
same,Potency,[4],inactive
same,Potency,[5],inactive
same,Potency,[6],inactive
same,Potency,[7],inactive
same,Potency,[8],inactive
same,Potency,[10],inactive
same,Potency,[11],inactive
same,Potency,[12],inactive
same,Potency,[13],inactive
same,Potency,[14],inactive
same,Potency,[15],inactive
same,Potency,[16],inactive
same,Potency,[17],inactive
same,Potency,[18],inactive
Cc1cc(O)ccc1O,Potency,[20],inactive
same,Potency,[4],inactive
same,Potency,[5],inactive
same,Potency,[6],inactive
same,Potency,[7],inactive
same,Potency,[8],inactive
same,Potency,[10],inactive
same,Potency,[11],inactive
same,Potency,[12],inactive
same,Potency,[13],inactive
same,Potency,[17],inactive
same,Potency,[18],inactive
C[C@@H](O[C@H]1OCCN(Cc2n[nH]c(=O)[nH]2)[C@H]1c1ccc(F)cc1)c1cc(C(F)(F)F)cc(C(F)(F)F)c1,Potency,[19],19 µM (active)
same,Potency,[2],16.9 µM (active)
same,Potency,[4],16.9 µM (active)
same,Potency,[6],15.1 µM (active)
same,Potency,[7],16.9 µM (active)
same,Potency,[8],inactive
same,Potency,[10],inactive
same,Potency,[11],16.9 µM (active)
same,Potency,[12],inactive
same,Potency,[13],19 µM (active)
same,Potency,[14],16.9 µM (active)
same,Potency,[16],inactive
same,Potency,[17],inactive
same,Potency,[18],16.9 µM (active)
CCCCC(CC)COP(=O)(O)O (stereo unspecified),Potency,[19],inactive
same,Potency,[20],inactive
same,Potency,[4],inactive
same,Potency,[5],inactive
same,Potency,[6],inactive
same,Potency,[8],inactive
same,Potency,[10],inactive
same,Potency,[11],inactive
same,Potency,[12],inactive
same,Potency,[13],inactive
same,Potency,[15],inactive
same,Potency,[17],inactive
same,Potency,[18],inactive
CN1C(=O)N(c2ccccc2Br)Cc2cnc(Nc3ccc4c(c3)OCC(CO)O4)nc21 (stereo unspecified),Potency,[2],4.36 µM (active)
same,Potency,[3],inactive
same,Potency,[4],inactive
same,Potency,[8],inactive
same,Potency,[9],inactive
same,Potency,[10],inactive
same,Potency,[12],inactive
same,Potency,[14],6.92 µM (active)
same,Potency,[15],17.4 µM (active)
same,Potency,[16],inactive
same,Potency,[18],inactive
CN1CCCC(n2nc(Cc3ccc(Cl)cc3)c3ccccc3c2=O)CC1 (stereo unspecified),Potency,[19],7.56 µM (active)
same,Potency,[2],9.52 µM (active)
same,Potency,[4],26.8 µM (active)
same,Potency,[6],23.9 µM (active)
same,Potency,[7],23.9 µM (active)
same,Potency,[8],inactive
same,Potency,[9],30.1 µM (active)
same,Potency,[10],inactive
same,Potency,[11],23.9 µM (active)
same,Potency,[12],inactive
same,Potency,[13],inactive
same,Potency,[14],8.49 µM (active)
same,Potency,[15],7.56 µM (active)
same,Potency,[16],inactive
C(=C\c1ccccc1)/c1ccccc1,Potency,[19],inactive
same,max response,[2],7.61%
same,Potency,[4],inactive
same,Potency,[5],inactive
same,Potency,[6],inactive
same,Potency,[7],inactive
same,Potency,[8],inactive
same,Potency,[10],inactive
same,Potency,[11],inactive
same,Potency,[12],inactive
same,Potency,[13],inactive
same,Potency,[14],inactive
same,Potency,[15],inactive
same,Potency,[17],inactive
same,Potency,[18],inactive
Cc1ccc(CO)cc1,Potency,[19],inactive
same,Potency,[20],inactive
same,max response,[2],18.5%
same,Potency,[4],inactive
same,Potency,[5],inactive
same,Potency,[6],inactive
same,Potency,[8],inactive
same,Potency,[9],inactive
same,Potency,[11],inactive
same,Potency,[12],inactive
same,Potency,[13],inactive
same,Potency,[14],inactive
same,Potency,[15],inactive
same,Potency,[16],inactive
same,Potency,[17],inactive
same,Potency,[18],inactive
COC(=O)[C@H]1[C@H]2C[C@@H]3c4[nH]c5cc(OC)ccc5c4CCN3C[C@H]2C[C@@H](OC(=O)/C=C/c2ccc(O)c(OC)c2)[C@@H]1OC,Potency,[3],16.9 µM (active)
same,Potency,[4],23.9 µM (active)
same,Potency,[5],inactive
same,Potency,[6],26.8 µM (active)
same,Potency,[7],23.9 µM (active)
same,Potency,[8],inactive
same,Potency,[9],19 µM (active)
same,Potency,[11],23.9 µM (active)
same,Potency,[12],19 µM (active)
same,Potency,[13],inactive
same,Potency,[16],16.9 µM (active)
same,Potency,[18],26.8 µM (active)
